These results are taken from PubChem BioAssay (NCI).

About 83,000 compounds went through this panel and 20% of them were active in at least one assay; those are over-represented in the sample as a whole.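 Compound tested at a single concentration for 48 hours in 96-well plates; a percent growth value below 10 was scored as active.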 Calls of active or inactive are those of the source.

For the experiment, the system named is MDA-MB-435 melanoma. Briefly: NCI-60 one-dose screen, 48 h (100 = growth as untreated, 0 = no growth, -100 = all killed). As to conditions: 10 µM unless noted.
Consider `COc1cc(NCC(O)CN(CC(C)C)CC(C)C)c2nc(C)ccc2c1` (stereo unspecified), for which the growth is 105% (inactive).

In the case of `O=C(Nc1ccc(F)cc1)c1c(NC(=O)C(F)(F)F)sc2c1CCCCC2`, the growth is 3.22% (active).

For the compound `O=C(/C=C\c1ccc(OCCCCCC[P+](c2ccccc2)(c2ccccc2)c2ccccc2)cc1)c1ccc2c(c1)OCCO2`, the growth was -29.8% (active).

With `CCC(C)N(CCNc1cc(OC)cc2cccnc12)CCC(C)C` (stereo unspecified), the growth is 107% (inactive).

With `COC(=O)Nc1ccc(NC(=O)OC)cc1`, the growth was 101% (inactive).

On to `CCCCCCCCCCCCCCCCCCOc1ccccc1N`, for which the growth is 78.7% (inactive).

For the compound `CCN1C(=O)N(CC)C2NC(SC)=NC21` (stereo unspecified), the growth was 102% (inactive).

Take `Cc1ccccc1C(c1ccccc1)c1ccccc1C`: the growth is 105% (inactive).

Take `CCNC(=O)c1[nH]cc(-c2ccc(OC)cc2)c1-c1cc(OC)cc(OC)c1`: the growth is 84.3% (inactive).

Regarding `CN(C)Cc1c(-c2ccccc2)[nH]c2ccccc12`, the growth was 105% (inactive).

As to `O=C(Nc1cccc(Cl)c1)Oc1c(Br)c(Br)c(Br)c(Br)c1Br`, the growth was 99.8% (inactive).

Take `COc1ccc(Cl)cc1NC(=O)c1c(NC(=O)C(F)(F)C(F)(F)F)sc2c1CCCCC2`: the growth is 8.76% (active).

In the case of `COc1ccc(-c2c[nH]c(C(=O)O)c2-c2cc(OC)c3c(c2OC)OCO3)cc1`, the growth is 104% (inactive).

In the case of `COc1cc(-c2cc(=O)oc3cc(O)ccc23)c(OC)c2c1OCO2`, the growth is 101% (inactive).

On to `COc1cc(NCCCN(CC(C)C)CC(C)C)c2ncccc2c1`, for which the growth is 115% (inactive).

On to `CCN(CC)S(=O)(=O)c1cccc([N+](=O)[O-])c1`, for which the growth was 99% (inactive).

As for `Cn1ncc2c(Nc3ccccc3Cl)nc(Cl)nc21`, the growth was 113% (inactive).

Take `COc1cc(NCCN(CC(C)C)C2CCCC2)c2ncccc2c1`: the growth was 111% (inactive).

For `CC(=O)OCC(=O)[C@@]1(O)CC[C@H]2[C@@H]3CC(=C(Br)Br)C4=CC(=O)CC[C@]4(C)[C@H]3C(=O)C[C@@]21C`, the growth was 100% (inactive).

As to `Cc1ccc(-c2c(Br)c(OC(=O)CO[C@@H]3C[C@H](C)CC[C@H]3C(C)C)c(-c3ccc(C)cc3C)c(Br)c2OC(=O)CO[C@H]2C[C@@H](C)CC[C@@H]2C(C)C)c(C)c1`, the growth is 104% (inactive).

As to `COc1cc(/C=C/C(=O)c2c(C)oc3nc[nH]c(=O)c23)ccc1O`, the growth was 102% (inactive).
